From PubChem BioAssay AID1159580 (chemical genetic matrix, 2015)
Out of some 5,500 compounds screened, about 2,000 (36%) were called active. Another 18% or so got no clear call; they are omitted. Cut-off read from the data, not from the text of the source: active = normalized growth mostly below about 0.91 (no sharp cut-off); inconclusive = no clear call, values can overlap the other calls; inactive = mostly above about 0.92. The list shows a part of the results.

Experiment: chemical genetic growth profiling, strain panel (AID 1159580);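 note: tested at 20 µM; growth read once vehicle control cultures reached saturation at 30 °C; 1 = growth at the plate median or of vehicle wells; lower values mean less growth of the strain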
Settings: S. cerevisiae deletion strains, growth OD

Measured: normalized growth

N#Cc1c(Cl)c(Cl)c(Cl)c(Cl)c1C#N
active: locus YAR019C, strain CDC15, hits give low values 0.625 | locus YBL105C, strain PKC1, hits give low values 0.734 | locus YBR135W, strain CKS1, hits give low values 0.721 | locus YBR136W, strain MEC1, hits give low values 0.716 | locus YBR160W, strain CDC28, hits give low values 0.726 | locus YDL017W, strain CDC7, hits give low values 0.722 | locus YDL028C, strain MPS1, hits give low values 0.488 | locus YDL101C, strain DUN1, hits give low values 0.789 | locus YDL108W, strain KIN28, hits give low values 0.707 | locus YDL132W, strain cdc53, hits give low values 0.588 | locus YDL214C, strain PRR2, hits give low values 0.392 | locus YDR052C, strain DBF4, hits give low values 0.77 | locus YDR054C, strain cdc34, hits give low values 0.235 | locus YDR226W, strain ADK1, hits give low values 0.693 | locus YDR477W, strain SNF1, hits give low values 0.283 | locus YER123W, strain YCK3, hits give low values 0.169 | locus YER133W, strain GLC7, hits give low values 0.227 | locus YFL009W, strain cdc4, hits give low values 0.685 | locus YFL029C, strain CAK1, hits give low values 0.639 | locus YFR003C, strain YPI1, hits give low values 0.634 | locus YFR019W, strain FAB1, hits give low values 0.315 | locus YFR028C, strain CDC14, hits give low values 0.66 | locus YGR040W, strain KSS1, hits give low values 0.352 | locus YGR052W, strain FMP48, hits give low values 0.382 | locus YGR092W, strain DBF2, hits give low values 0.135 | locus YHR030C, strain SLT2, hits give low values 0.23 | locus YHR079C, strain IRE1, hits give low values 0.17 | locus YHR082C, strain KSP1, hits give low values 0.412 | locus YHR205W, strain SCH9, hits give low values 0.071 | locus YIL147C, strain SLN1, hits give low values 0.555 | locus YJL095W, strain BCK1, hits give low values 0.284 | locus YJL157C, strain FAR1, hits give low values 0.318 | locus YJR016C, strain ILV3, hits give low values 0.587 | locus YJR066W, strain TOR1 (second series), hits give low values 0.459 | locus YJR066W, strain TOR1, hits give low values 0.376 | locus YKL048C, strain ELM1, hits give low values 0.282 | locus YKL067W, strain YNK1, hits give low values 0.359 | locus YKL101W, strain HSL1, hits give low values 0.346 | locus YKL193C, strain SDS22, hits give low values 0.66 | locus YKL203C, strain TOR2, hits give low values 0.37 | locus YLR113W, strain HOG1, hits give low values 0.302 | locus YLR133W, strain CKI1, hits give low values 0.238 | locus YLR403W, strain SFP1, hits give low values 0.109 | locus YML070W, strain DAK1, hits give low values 0.291 | locus YMR001C, strain CDC5, hits give low values 0.673 | locus YMR205C, strain PFK2 (second series), hits give low values 0.159 | locus YMR277W, strain FCP1, hits give low values 0.594 | locus YNL006W, strain LST8, hits give low values 0.574 | locus YNL020C, strain ARK1, hits give low values 0.191 | locus YNL161W, strain CBK1, hits give low values 0.704 | locus YNL183C, strain NPR1, hits give low values 0.241 | locus YNL207W, strain RIO2, hits give low values 0.666 | locus YNL222W, strain SSU72, hits give low values 0.653 | locus YNL307C, strain MCK1 (second series), hits give low values 0.162 | locus YOL078W, strain AVO1, hits give low values 0.652 | locus YOL136C, strain PFK27, hits give low values 0.26 | locus YOR061W, strain CKA2, hits give low values 0.141 | locus YOR119C, strain RIO1, hits give low values 0.37 | locus YOR231W, strain MKK1, hits give low values 0.285 | locus YOR329C, strain SCD5, hits give low values 0.701 | locus YPL031C, strain PHO85, hits give low values 0.219 | locus YPL153C, strain RAD53, hits give low values 0.158 | locus YPL204W, strain HRR25, hits give low values 0.214 | locus YPL209C, strain IPL1, hits give low values 0.711 | locus YPL256C, strain CLN2, hits give low values 0.492 | locus YPR025C, strain CCL1, hits give low values 0.728 | locus YPR106W, strain ISR1, hits give low values 0.851 | locus YPR111W, strain DBF20, hits give low values 0.756 | strain NNK1, hits give low values 0.747 | strain TSCII, hits give low values 0.661
